# In PubChem BioAssay (EPA / NIEHS):
# Inconclusive results are not listed. Activity calls are given as the source filed them. The calls were made as follows, unless noted: active = hit-call score of the fitted dose curve at least 0.9, where 1 is the maximum; inactive = score below 0.9.
# Columns and labels:
# [1] = target: Peroxisome proliferator-activated receptor gamma (Homo sapiens) (UniProt P37231); test: OT_PPARg_PPARgSRC1_0480: Odyssey Thera (OT) 8-hour Protein-Complementation Assay for Peroxisome Proliferator-activated Receptor Gamma / SRC-1 Co-activator (AID 2283387; active = hit-call score of the fitted dose curve at least 0.9, where 1 is the maximum;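 also: nuclear to cytoplasmic split Venus YFP fluorescence ratio reporting PPARg SRC-1 interaction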)
# Procedure, shortened: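 Protein-fragment complementation of split Venus YFP reports PPARg/SRC-1 interaction in HEK293T (transfected 48 h before treatment), exposed 8 h. Readout: N/C fluorescence ratio at 488 nm from imaging, Draq5 for segmentation, positive fit relative to DMSO.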
# [2] = target: Peroxisome proliferator-activated receptor gamma (Homo sapiens) (UniProt P37231); test: OT_PPARg_PPARgSRC1_1440: Odyssey Thera (OT) 24-hour Protein-Complementation Assay for Peroxisome Proliferator-activated Receptor Gamma/ SRC-1 Co-activator (AID 2283388; active = hit-call score of the fitted dose curve at least 0.9, where 1 is the maximum;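 also: nuclear to cytoplasmic ratio of reconstituted Venus YFP fluorescence in fixed imaged cells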)
# Procedure, shortened: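 Readout is the 488 nm N/C fluorescence ratio from fixed, Draq5-stained HEK293T cells after 24 h compound exposure. Cells carried transiently transfected PPARg and SRC-1 fused to Venus fragments, transfected 48 h before treatment.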
# [3] = CEETOX_H295R_OHPROG: CeeTox H295R High-throughput Steroidogenesis Assay for OH-Progesterone (OHPROG) (AID 2283435); settings: actives raise or lower the signal;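 as to AC50: 17alpha-hydroxyprogesterone secreted into medium measured by HPLC-MS/MS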
# Procedure, shortened: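 Human adrenocortical H295R cells, passage 10 or lower, were treated with chemical for 48 h after forskolin priming, and hormone output in the medium was quantified by LC-MS/MS.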
# [4] = CEETOX_H295R_CORTIC: CeeTox H295R High-throughput Steroidogenesis Assay for Corticosterone (CORTIC) (AID 2283437); settings: actives raise or lower the signal
# Procedure, shortened: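 Medium corticosterone was quantified by tandem mass spectrometry following 48 hours of chemical exposure (0.1% DMSO) in human H295R cells previously stimulated 48 hours with 10 uM forskolin. Viability checked by MTT; chemicals diluted and retested when viability fell below 70%.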
# [5] = CEETOX_H295R_CORTISOL: CeeTox H295R High-throughput Steroidogenesis Assay for Cortisol (AID 2283438); settings: actives raise or lower the signal;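 also: cortisol secreted into medium quantified by LC-MS/MS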
# Procedure, shortened: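 Steroidogenesis in H295R, per modified OECD 456: 48 h forskolin (10 uM), then 48 h exposure, 0.1% DMSO. Cortisol by extraction and tandem MS; viability by MTT (570/650 nm); cytotoxic chemicals diluted and re-tested.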
# [6] = CEETOX_H295R_DOC: CeeTox H295R High-throughput Steroidogenesis Assay for DOC (AID 2283439); settings: actives raise or lower the signal
# Procedure, shortened: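 H295R, fsk 10 uM ×48 h pre, cmpd ×48 h (0.1% DMSO). Media → MTBE extr. → LC-MS/MS, DOC. Bidirectional fit vs DMSO; MTT viability same wells, re-test diluted if <70%.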
# [7] = CEETOX_H295R_PROG: CeeTox H295R High-throughput Steroidogenesis Assay for Progesterone (PROG) (AID 2283442); settings: actives raise or lower the signal;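 as to AC50: human H295R adrenal cells primed with 10 µM forskolin before dosing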
# Procedure, shortened: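 Progesterone secreted by human H295R cells was measured by LC-MS/MS following 48 h chemical exposure at 0.1% DMSO, preceded by 48 h forskolin (10 uM) stimulation. Same-well MTT viability; cytotoxic concentrations diluted 10- or 100-fold and retested.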
# [8] = read-out: Tumor necrosis factor receptor superfamily member 6 (Homo sapiens) (UniProt P25445); test: LTEA_HepaRG_FAS: Life Technologies and Expression Analysis (LTEA) Assay for Fas cell surface death receptor (FAS) using HepaRG (AID 2283447); settings: mRNA level, 48 h; actives raise or lower the signal
# Procedure, shortened: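 FAS transcript level was measured by TaqMan qRT-PCR against three housekeeping genes after 48 h chemical exposure. Cells were HepaRG, 0.5% DMSO vehicle, with a top concentration of 100 uM and half-log dilutions over eight points, in duplicate.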
# [9] = read-out: Fatty acid synthase (Homo sapiens) (UniProt P49327); test: LTEA_HepaRG_FASN: Life Technologies and Expression Analysis (LTEA) Assay for Fatty Acid Synthase (FASN) using HepaRG (AID 2283448); settings: mRNA level, 48 h; actives raise or lower the signal;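 as to AC50: differentiated human HepaRG liver cells in serum-free induction medium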
# Procedure, shortened: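 In human HepaRG cultures, 48 h chemical exposure (up to 100 uM, 0.5% DMSO) preceded TaqMan qRT-PCR of FASN.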
# [10] = read-out: Cyclin Dependent Kinase Inhibitor 1A (CDKN1A), CDKN1A (gene 1026); test: LTEA_HepaRG_CDKN1A: Life Technologies and Expression Analysis (LTEA) Assay for Cyclin Dependent Kinase Inhibitor 1A (CDKN1A) using HepaRG (AID 2283450); settings: mRNA level, 48 h; actives raise or lower the signal
# Procedure, shortened: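 Expression quantified by Fluidigm qRT-PCR with ACTB, GAPDH and POLR2A normalization, fitted bidirectionally against 0.5% DMSO. Cells: HepaRG, plated 48 h then treated 48 h in serum-free induction medium, top concentration 100 uM with half-log dilutions.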
# [11] = read-out: Cyclin D1 (CCND1), CCND1 (gene 595); test: LTEA_HepaRG_CCND1: Life Technologies and Expression Analysis (LTEA) Assay for Cyclin D1 (CCND1) using HepaRG (AID 2283451); settings: mRNA level, 48 h; actives raise or lower the signal
# Procedure, shortened: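 Expression of CCND1 was quantified by qRT-PCR on Fluidigm arrays using ACTB, GAPDH and POLR2A as reference genes. HepaRG cultures, plated 48 h beforehand, were dosed for 48 h at up to 100 uM (half-log, 8 points) in 0.5% DMSO.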
# [12] = read-out: catalase (CAT), CAT (gene 847); test: LTEA_HepaRG_CAT: Life Technologies and Expression Analysis (LTEA) Assay for catalase (CAT) using HepaRG (AID 2283452); settings: mRNA level, 48 h; actives raise or lower the signal;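 as to AC50: TaqMan qRT-PCR signal normalized to ACTB GAPDH and POLR2A housekeeping genes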
# Procedure, shortened: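 Expression of CAT was quantified by TaqMan qRT-PCR with ACTB/GAPDH/POLR2A normalization after 48 h chemical exposure of HepaRG. Eight-point half-log series, top 100 uM, in 0.5% DMSO; gain or loss fitted against vehicle.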
# [13] = read-out: flavin-containing dimethylaniline monooxygenases 3 (FMO3), FMO3 (gene 2328); test: LTEA_HepaRG_FMO3: Life Technologies and Expression Analysis (LTEA) Assay for flavin-containing dimethylaniline monooxygenases 3 (FMO3) using HepaRG (AID 2283453); settings: mRNA level, 48 h; actives raise or lower the signal;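 as to AC50: differentiated human HepaRG liver cells in serum-free induction medium; FMO3 transcript by TaqMan qRT-PCR normalized to ACTB GAPDH and POLR2A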
# Procedure, shortened: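 Eight-point concentration-response in serum-free HepaRG cultures (top 100 uM, 0.5% DMSO, 48 h). Read-out: FMO3 mRNA level normalized to three endogenous control genes, fitted bidirectionally versus vehicle.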
# [14] = read-out: Cytochrome P450 (CYP1A1), CYP1A1 (gene 1543); test: LTEA_HepaRG_CYP1A1: Life Technologies and Expression Analysis (LTEA) Assay for Cytochrome P450 (CYP1A1) using HepaRG (AID 2283454); settings: mRNA level, 48 h; actives raise or lower the signal
# Procedure, shortened: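 CYP1A1 transcript levels measured by Fluidigm qRT-PCR against three housekeeping genes, 48 h after chemical dosing of human HepaRG cells (highest concentration 100 uM, half-log steps, 0.5% DMSO vehicle). Gain or loss of signal fitted relative to DMSO.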
# [15] = read-out: CFLAR gene, CFLAR (gene 8837); test: LTEA_HepaRG_CFLAR: Life Technologies and Expression Analysis (LTEA) Assay for CFLAR gene using HepaRG (AID 2283455); settings: mRNA level, 48 h; actives raise or lower the signal
# Procedure, shortened: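 Transcript level by qRT-PCR (normalized to ACTB, GAPDH and POLR2A) after 48 h chemical exposure of HepaRG cells, top concentration 100 uM with half-log steps, 0.5% DMSO vehicle, duplicates; fitted bidirectionally against DMSO baseline.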
# [16] = CEETOX_H295R_ESTRADIOL: CeeTox H295R High-throughput Steroidogenesis Assay for Estradiol (AID 2283440); settings: actives raise or lower the signal;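 also: estradiol secreted into medium quantified by LC-MS/MS after dansyl derivatisation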
# Procedure, shortened: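 Estradiol in spent medium measured by LC-MS/MS after dansyl chloride derivatisation. Forskolin-primed (10 uM, 48 h) human adrenal H295R cells received test chemical 48 h at 0.1% DMSO; concentrations lowered until MTT viability >/=70%.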
# [17] = CEETOX_H295R_ESTRONE: CeeTox H295R High-throughput Steroidogenesis Assay for Estrone (AID 2283441); settings: actives raise or lower the signal;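 also: estrone secreted into medium measured by LC-MS/MS after dansyl derivatization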
# Procedure, shortened: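 Forskolin-stimulated H295R cells are treated 48 h with chemical, and estrone in the medium is measured by LC-MS/MS. Activity is fitted in both directions relative to DMSO controls, with chemicals diluted until MTT viability reaches at least 70%.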
# [18] = read-out: Cyclin D2 (CCND2), CCND2 (gene 894); test: LTEA_HepaRG_CCND2: Life Technologies and Expression Analysis (LTEA) Assay for Cyclin D2 (CCND2) using HepaRG (AID 2283449); settings: mRNA level, 48 h; actives raise or lower the signal
# Procedure, shortened: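 CCND2 transcript levels, quantified by qRT-PCR and normalised to three housekeeping genes, were fitted bidirectionally against 0.5% DMSO. HepaRG cultures were dosed 48 h in duplicate with an 8-point half-log series up to 100 uM.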
# [19] = read-out: Forkhead box O1 (FOXO1), FOXO1 (gene 2308); test: LTEA_HepaRG_FOXO1: Life Technologies and Expression Analysis (LTEA) Assay for Forkhead box O1 (FOXO1) using HepaRG (AID 2283456); settings: mRNA level, 48 h; actives raise or lower the signal
# Procedure, shortened: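 FOXO1 transcript quantified by qRT-PCR after 48 h chemical exposure (top 100 uM, half-log steps, 0.5% DMSO) of HepaRG cells, housekeeping-normalized (ACTB/GAPDH/POLR2A). Changes fitted in both directions relative to vehicle.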
# Sequence of Peroxisome proliferator-activated receptor gamma (Homo sapiens) (P37231 whole entry, looked up, the tested form may be a part): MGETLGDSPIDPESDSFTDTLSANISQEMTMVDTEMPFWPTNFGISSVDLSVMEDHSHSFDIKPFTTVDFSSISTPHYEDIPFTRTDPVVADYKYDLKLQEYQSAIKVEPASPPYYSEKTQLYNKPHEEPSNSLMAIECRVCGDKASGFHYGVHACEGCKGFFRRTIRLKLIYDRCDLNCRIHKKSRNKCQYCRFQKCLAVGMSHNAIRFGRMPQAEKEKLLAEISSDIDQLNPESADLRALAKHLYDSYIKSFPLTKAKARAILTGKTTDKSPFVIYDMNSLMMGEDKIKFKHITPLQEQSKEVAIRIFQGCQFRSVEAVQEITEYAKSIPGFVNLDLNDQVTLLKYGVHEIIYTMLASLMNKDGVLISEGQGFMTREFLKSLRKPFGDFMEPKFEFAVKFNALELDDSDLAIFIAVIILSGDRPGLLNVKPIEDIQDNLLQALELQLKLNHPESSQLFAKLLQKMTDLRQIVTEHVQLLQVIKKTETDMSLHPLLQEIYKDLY
# Sequence of Fatty acid synthase (Homo sapiens) (P49327 whole entry, looked up): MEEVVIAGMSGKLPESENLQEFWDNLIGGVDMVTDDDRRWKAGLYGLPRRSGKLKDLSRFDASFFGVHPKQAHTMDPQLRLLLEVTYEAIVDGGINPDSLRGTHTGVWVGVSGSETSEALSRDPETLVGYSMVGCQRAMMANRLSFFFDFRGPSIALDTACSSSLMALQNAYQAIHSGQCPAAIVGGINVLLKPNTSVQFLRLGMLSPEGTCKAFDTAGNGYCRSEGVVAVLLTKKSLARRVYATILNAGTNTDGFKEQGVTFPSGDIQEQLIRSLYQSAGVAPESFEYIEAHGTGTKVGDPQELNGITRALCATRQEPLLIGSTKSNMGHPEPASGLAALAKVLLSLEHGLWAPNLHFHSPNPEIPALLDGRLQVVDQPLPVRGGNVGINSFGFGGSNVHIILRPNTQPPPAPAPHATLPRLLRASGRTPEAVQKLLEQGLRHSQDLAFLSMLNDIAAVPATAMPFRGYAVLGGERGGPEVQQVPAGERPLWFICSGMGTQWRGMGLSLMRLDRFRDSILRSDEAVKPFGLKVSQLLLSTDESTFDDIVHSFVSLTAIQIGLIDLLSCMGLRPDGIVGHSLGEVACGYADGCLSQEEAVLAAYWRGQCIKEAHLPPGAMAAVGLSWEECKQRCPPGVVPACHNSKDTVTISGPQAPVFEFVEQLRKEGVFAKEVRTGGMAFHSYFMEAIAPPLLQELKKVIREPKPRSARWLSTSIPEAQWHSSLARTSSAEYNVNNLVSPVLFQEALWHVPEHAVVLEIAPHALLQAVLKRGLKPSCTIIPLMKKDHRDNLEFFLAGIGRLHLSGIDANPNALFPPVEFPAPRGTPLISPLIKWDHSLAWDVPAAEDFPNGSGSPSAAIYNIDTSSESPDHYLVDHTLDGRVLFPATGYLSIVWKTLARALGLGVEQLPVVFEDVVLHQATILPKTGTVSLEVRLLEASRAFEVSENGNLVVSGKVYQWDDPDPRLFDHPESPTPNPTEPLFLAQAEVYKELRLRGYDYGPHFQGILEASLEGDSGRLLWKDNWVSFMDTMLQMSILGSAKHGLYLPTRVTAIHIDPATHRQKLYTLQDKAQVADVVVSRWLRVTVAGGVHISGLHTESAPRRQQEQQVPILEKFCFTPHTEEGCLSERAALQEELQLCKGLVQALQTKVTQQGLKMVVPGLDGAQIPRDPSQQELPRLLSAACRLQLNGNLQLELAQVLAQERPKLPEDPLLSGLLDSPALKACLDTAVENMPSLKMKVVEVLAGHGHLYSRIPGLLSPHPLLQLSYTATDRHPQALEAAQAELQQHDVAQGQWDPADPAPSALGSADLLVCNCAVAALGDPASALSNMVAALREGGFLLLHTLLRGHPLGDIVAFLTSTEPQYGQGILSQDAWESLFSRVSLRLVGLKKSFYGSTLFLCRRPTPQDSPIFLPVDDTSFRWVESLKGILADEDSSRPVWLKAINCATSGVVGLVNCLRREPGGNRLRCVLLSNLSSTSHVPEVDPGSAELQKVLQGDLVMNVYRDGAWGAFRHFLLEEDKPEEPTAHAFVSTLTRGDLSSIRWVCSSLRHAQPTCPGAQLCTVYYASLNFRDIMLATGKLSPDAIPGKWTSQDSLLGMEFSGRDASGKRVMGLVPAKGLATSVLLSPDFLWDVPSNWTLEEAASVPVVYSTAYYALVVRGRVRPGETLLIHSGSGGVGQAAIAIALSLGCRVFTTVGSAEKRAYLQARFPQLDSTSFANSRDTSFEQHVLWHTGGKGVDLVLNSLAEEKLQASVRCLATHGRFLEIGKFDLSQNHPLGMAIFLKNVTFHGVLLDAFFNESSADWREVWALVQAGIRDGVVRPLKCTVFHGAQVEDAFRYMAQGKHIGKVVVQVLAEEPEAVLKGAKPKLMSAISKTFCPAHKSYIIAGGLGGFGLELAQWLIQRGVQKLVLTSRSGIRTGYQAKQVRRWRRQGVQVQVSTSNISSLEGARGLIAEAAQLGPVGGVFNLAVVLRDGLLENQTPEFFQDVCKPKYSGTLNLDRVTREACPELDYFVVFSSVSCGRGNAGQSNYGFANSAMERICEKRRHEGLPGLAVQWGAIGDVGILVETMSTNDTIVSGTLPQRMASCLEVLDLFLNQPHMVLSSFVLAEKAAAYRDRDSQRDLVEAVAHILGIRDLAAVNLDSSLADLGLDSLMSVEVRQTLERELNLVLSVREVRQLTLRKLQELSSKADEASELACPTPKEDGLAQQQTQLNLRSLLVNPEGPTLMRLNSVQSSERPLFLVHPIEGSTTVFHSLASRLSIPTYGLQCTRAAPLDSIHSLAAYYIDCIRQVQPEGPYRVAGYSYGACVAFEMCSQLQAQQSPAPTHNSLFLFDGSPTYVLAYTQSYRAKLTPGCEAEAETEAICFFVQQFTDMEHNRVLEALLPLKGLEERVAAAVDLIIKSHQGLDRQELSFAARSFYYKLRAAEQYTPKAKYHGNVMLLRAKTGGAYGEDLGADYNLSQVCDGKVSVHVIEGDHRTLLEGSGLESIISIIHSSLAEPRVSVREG
smiles,measurement,setting,value
ClC1=C(Cl)[C@]2(Cl)[C@@H]3[C@H]4C[C@H]([C@@H]5O[C@H]45)[C@@H]3[C@@]1(Cl)C2(Cl)Cl,outcome,[1],inactive
same,outcome,[2],inactive
same,AC50,[3],13 µM (active)
same,outcome,[4],inactive
same,AC50,[5],5.13 µM (active)
same,AC50,[6],14.6 µM (active)
same,AC50,[7],3 µM (active)
same,outcome,[8],inactive
same,AC50,[9],87.6 µM (active)
same,outcome,[10],inactive
same,outcome,[11],inactive
same,AC50,[12],13.3 µM (active)
same,AC50,[13],50 µM (active)
same,outcome,[14],inactive
same,outcome,[15],inactive
Cc1ccc(O)c(C)c1,outcome,[1],inactive
same,outcome,[2],inactive
same,outcome,[3],inactive
same,outcome,[4],inactive
same,outcome,[5],inactive
same,outcome,[6],inactive
same,outcome,[16],inactive
same,outcome,[17],inactive
same,outcome,[7],inactive
same,outcome,[8],inactive
same,outcome,[9],inactive
same,outcome,[18],inactive
same,outcome,[10],inactive
same,outcome,[11],inactive
same,outcome,[12],inactive
same,outcome,[13],inactive
same,outcome,[14],inactive
same,outcome,[15],inactive
same,outcome,[19],inactive
CCOCCOC(C)=O,outcome,[1],inactive
same,outcome,[2],inactive
same,outcome,[3],inactive
same,outcome,[4],inactive
same,outcome,[5],inactive
same,outcome,[6],inactive
same,outcome,[7],inactive
same,outcome,[8],inactive
same,outcome,[9],inactive
same,outcome,[18],inactive
same,outcome,[10],inactive
same,outcome,[11],inactive
same,outcome,[12],inactive
same,outcome,[13],inactive
same,AC50,[14],50 µM (active)
same,outcome,[15],inactive
